Experimental data taken from ChEMBL document CHEMBL1961873, “Compounds: GSK PKIS; Assays: Nanosyn kinase panel” (2012).

Tests used:
[1] = molecular target: T1, Inhibitor of nuclear factor kappa-B kinase subunit epsilon (Homo sapiens) (UniProt Q14164); settings: at 1 µM;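 note: reported values are averaged percent inhibition figures against human IKKε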
T1 sequence (whole entry): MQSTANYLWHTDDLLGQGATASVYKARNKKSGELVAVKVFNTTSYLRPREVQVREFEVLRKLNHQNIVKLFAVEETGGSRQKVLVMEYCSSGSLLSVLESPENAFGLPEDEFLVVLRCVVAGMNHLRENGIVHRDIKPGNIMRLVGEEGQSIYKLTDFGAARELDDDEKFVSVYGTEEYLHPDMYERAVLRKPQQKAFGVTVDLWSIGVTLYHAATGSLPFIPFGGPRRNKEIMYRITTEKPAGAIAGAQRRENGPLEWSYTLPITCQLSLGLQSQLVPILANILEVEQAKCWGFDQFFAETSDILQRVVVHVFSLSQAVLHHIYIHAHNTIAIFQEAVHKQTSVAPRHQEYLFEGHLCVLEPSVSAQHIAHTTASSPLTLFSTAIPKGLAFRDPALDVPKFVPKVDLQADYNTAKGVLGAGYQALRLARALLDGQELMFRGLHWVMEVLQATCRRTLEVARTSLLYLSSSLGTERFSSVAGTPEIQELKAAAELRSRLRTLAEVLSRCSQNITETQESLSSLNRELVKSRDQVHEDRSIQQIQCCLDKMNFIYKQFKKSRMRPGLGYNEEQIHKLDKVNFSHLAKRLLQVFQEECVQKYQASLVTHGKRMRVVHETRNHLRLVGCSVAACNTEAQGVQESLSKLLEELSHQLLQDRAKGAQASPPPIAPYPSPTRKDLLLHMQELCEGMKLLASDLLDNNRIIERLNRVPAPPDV

[2] = molecular target: T2, Serine/threonine-protein kinase Nek1 (Homo sapiens) (UniProt Q96PY6); settings: at 0.1 µM
T2 sequence (whole entry): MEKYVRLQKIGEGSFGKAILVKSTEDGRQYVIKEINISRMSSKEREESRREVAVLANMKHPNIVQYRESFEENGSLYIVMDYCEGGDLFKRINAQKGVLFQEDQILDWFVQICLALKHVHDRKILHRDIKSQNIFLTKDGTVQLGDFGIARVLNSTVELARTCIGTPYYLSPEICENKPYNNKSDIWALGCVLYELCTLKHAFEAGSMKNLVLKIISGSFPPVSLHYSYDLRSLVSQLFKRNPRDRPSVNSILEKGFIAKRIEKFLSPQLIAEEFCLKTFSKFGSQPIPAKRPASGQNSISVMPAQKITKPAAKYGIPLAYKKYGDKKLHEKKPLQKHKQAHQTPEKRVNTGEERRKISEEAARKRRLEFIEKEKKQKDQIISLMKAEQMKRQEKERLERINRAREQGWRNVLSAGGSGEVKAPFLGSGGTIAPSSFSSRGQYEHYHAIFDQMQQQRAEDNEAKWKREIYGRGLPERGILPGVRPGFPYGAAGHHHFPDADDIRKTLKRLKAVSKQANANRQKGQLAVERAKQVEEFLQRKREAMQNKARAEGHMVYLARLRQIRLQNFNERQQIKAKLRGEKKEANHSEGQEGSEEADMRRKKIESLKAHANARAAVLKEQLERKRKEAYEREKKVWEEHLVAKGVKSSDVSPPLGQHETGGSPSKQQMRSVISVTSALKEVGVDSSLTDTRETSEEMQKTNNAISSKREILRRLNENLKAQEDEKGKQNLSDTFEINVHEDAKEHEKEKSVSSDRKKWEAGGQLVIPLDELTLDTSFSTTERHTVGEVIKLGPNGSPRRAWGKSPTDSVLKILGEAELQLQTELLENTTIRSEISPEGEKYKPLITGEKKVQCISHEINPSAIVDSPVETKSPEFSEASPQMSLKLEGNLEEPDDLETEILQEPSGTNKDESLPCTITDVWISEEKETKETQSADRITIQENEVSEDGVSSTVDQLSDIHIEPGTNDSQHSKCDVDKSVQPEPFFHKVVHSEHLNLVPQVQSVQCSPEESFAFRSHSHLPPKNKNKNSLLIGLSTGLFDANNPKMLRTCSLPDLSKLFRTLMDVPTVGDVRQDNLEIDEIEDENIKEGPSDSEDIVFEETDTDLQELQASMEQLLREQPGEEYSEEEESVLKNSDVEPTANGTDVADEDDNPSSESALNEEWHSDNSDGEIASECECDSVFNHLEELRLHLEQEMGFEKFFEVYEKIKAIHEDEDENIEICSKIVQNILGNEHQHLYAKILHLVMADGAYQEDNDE

[3] = molecular target: T2, Serine/threonine-protein kinase Nek1 (Homo sapiens); settings: at 1 µM
[4] = molecular target: T3, Serine/threonine-protein kinase Nek2 (Homo sapiens) (UniProt P51955); settings: at 1 µM
T3 sequence (whole entry): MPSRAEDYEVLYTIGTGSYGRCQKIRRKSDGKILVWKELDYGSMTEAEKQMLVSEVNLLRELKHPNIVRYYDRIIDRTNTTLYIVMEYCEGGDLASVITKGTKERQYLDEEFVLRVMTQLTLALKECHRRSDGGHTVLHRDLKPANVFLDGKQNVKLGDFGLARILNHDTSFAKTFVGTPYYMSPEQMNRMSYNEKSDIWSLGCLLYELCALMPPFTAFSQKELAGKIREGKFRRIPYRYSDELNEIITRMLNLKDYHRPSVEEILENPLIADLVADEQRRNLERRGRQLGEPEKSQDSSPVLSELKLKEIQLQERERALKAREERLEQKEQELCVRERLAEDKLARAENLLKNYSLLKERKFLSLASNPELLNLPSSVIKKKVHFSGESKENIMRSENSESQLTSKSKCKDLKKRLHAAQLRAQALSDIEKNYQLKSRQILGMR

[5] = molecular target: Serine/threonine-protein kinase Nek6 (Homo sapiens) (UniProt Q9HC98); settings: at 0.1 µM
Sequence of Serine/threonine-protein kinase Nek6 (Homo sapiens) (Q9HC98 whole entry): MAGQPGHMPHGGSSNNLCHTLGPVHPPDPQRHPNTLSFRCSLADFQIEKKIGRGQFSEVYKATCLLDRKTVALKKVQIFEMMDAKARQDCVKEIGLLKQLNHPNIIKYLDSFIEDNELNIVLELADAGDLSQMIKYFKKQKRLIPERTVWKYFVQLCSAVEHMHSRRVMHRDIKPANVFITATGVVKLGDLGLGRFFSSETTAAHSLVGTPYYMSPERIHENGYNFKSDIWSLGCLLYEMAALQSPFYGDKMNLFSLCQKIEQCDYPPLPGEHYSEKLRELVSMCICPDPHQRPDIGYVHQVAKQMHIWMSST

[6] = molecular target: Serine/threonine-protein kinase Nek6 (Homo sapiens) (UniProt Q9HC98); settings: at 1 µM
[7] = molecular target: Serine/threonine-protein kinase Nek7 (Homo sapiens) (UniProt Q8TDX7); settings: at 0.1 µM
Sequence of Serine/threonine-protein kinase Nek7 (Homo sapiens) (Q8TDX7 whole entry, looked up): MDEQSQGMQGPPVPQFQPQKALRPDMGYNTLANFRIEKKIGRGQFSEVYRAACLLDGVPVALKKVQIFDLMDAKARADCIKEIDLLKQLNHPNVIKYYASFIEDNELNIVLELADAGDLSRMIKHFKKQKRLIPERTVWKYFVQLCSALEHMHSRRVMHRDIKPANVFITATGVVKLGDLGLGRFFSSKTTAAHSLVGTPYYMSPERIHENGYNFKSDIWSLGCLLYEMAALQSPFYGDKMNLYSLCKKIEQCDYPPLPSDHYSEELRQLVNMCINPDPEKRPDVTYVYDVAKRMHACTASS

[8] = molecular target: Serine/threonine-protein kinase Nek7 (Homo sapiens) (UniProt Q8TDX7); settings: at 1 µM
[9] = molecular target: T4, Serine/threonine-protein kinase Nek9 (Homo sapiens) (UniProt Q8TD19); settings: at 0.1 µM
T4 sequence (whole entry): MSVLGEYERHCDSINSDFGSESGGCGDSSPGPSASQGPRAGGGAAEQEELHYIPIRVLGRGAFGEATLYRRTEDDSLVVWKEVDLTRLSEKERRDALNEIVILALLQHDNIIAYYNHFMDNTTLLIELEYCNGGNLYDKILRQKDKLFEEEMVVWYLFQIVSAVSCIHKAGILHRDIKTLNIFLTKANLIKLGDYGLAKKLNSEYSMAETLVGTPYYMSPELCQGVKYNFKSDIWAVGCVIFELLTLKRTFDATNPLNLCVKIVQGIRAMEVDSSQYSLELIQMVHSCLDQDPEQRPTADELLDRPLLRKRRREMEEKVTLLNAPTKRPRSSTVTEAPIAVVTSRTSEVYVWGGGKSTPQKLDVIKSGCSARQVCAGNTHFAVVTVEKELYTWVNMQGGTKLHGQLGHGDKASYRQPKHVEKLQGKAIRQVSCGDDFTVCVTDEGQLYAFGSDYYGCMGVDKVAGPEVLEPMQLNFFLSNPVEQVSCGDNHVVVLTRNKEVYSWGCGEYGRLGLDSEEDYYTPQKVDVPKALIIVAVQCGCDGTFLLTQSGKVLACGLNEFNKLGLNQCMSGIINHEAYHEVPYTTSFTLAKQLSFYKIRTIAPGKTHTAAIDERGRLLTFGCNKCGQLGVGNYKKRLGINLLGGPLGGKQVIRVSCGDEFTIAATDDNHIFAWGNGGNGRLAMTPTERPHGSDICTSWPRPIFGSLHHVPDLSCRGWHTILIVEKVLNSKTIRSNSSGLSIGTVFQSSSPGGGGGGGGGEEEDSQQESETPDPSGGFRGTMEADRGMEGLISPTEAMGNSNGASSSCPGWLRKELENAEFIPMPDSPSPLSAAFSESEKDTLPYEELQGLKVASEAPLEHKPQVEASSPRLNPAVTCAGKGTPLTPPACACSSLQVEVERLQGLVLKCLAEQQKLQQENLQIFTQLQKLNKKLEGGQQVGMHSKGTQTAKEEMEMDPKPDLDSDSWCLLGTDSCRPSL

[10] = molecular target: T4, Serine/threonine-protein kinase Nek9 (Homo sapiens); settings: at 1 µM
[11] = molecular target: Serine/threonine-protein kinase PLK1 (Homo sapiens) (UniProt P53350); settings: at 0.1 µM
Sequence of Serine/threonine-protein kinase PLK1 (Homo sapiens) (P53350 whole entry): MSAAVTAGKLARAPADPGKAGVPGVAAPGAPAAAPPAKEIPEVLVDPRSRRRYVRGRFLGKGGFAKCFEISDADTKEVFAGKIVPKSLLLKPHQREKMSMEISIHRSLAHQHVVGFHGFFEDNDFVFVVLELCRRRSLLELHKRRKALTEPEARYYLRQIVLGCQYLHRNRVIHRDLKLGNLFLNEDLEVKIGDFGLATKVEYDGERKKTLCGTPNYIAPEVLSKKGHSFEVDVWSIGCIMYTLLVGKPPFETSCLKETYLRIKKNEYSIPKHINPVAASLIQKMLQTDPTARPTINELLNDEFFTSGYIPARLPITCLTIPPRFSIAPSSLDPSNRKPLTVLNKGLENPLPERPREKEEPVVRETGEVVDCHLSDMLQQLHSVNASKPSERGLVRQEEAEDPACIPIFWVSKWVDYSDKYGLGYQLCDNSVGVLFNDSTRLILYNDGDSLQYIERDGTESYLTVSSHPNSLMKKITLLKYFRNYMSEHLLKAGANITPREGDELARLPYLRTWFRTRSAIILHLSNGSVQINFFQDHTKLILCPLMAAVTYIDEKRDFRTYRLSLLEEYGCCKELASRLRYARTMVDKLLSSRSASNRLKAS

[12] = molecular target: Serine/threonine-protein kinase PLK1 (Homo sapiens) (UniProt P53350); settings: at 1 µM
[13] = molecular target: T5, Dual specificity protein kinase TTK (Homo sapiens) (UniProt P33981); settings: at 0.1 µM
T5 sequence (whole entry): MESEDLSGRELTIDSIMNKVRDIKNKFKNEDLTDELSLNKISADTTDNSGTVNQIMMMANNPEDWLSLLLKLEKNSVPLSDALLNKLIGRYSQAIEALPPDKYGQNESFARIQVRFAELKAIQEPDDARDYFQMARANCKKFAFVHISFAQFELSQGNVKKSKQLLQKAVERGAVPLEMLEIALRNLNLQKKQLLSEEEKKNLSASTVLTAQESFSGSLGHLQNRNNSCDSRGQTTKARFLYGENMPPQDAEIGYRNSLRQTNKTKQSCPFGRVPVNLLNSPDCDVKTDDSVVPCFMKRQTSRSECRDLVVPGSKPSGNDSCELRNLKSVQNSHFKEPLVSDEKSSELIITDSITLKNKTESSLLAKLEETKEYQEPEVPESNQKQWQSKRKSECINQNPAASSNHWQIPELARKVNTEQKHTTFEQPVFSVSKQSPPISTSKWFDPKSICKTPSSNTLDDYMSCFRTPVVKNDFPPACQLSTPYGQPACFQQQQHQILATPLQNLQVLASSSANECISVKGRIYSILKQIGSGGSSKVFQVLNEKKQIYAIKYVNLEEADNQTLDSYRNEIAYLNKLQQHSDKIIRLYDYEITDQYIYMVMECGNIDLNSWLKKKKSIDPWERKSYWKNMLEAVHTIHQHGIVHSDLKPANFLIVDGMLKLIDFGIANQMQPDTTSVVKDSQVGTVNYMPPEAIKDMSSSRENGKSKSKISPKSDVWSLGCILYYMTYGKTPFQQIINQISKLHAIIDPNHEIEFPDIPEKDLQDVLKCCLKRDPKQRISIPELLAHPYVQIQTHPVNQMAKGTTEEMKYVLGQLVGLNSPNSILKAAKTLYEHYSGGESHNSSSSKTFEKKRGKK

[14] = test system: T6, Receptor-type tyrosine-protein kinase FLT3 (Homo sapiens), P36888 [D835Y]; settings: at 1 µM
T6 sequence (whole entry): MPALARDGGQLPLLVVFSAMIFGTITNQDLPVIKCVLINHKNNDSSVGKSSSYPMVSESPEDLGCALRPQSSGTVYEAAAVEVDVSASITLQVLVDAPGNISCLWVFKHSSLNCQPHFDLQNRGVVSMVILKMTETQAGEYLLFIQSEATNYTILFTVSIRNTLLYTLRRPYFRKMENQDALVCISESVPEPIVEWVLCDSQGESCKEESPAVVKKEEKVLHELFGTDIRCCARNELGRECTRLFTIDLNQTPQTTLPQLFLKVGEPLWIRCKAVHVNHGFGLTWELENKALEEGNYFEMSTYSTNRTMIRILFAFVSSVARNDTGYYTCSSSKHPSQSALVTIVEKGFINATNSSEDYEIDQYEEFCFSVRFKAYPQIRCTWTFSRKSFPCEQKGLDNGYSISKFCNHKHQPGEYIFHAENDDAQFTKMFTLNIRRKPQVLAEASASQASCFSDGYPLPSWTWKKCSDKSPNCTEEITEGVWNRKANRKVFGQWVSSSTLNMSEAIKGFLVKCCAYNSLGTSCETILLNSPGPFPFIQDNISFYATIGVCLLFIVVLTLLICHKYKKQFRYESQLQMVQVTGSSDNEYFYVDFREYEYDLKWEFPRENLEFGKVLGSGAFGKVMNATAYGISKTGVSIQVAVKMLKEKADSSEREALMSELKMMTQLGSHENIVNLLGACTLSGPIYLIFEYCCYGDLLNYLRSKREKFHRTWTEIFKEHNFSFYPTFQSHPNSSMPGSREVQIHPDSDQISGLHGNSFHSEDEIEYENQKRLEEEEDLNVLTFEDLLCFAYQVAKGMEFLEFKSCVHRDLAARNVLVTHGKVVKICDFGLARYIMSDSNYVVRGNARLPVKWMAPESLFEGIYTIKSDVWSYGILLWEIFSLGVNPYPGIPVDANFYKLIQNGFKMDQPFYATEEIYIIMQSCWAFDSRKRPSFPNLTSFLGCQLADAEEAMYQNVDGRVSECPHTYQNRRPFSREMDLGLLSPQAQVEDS

[15] = molecular target: Macrophage colony-stimulating factor 1 receptor (Homo sapiens) (UniProt P07333); settings: at 0.1 µM
Sequence of Macrophage colony-stimulating factor 1 receptor (Homo sapiens) (P07333 whole entry): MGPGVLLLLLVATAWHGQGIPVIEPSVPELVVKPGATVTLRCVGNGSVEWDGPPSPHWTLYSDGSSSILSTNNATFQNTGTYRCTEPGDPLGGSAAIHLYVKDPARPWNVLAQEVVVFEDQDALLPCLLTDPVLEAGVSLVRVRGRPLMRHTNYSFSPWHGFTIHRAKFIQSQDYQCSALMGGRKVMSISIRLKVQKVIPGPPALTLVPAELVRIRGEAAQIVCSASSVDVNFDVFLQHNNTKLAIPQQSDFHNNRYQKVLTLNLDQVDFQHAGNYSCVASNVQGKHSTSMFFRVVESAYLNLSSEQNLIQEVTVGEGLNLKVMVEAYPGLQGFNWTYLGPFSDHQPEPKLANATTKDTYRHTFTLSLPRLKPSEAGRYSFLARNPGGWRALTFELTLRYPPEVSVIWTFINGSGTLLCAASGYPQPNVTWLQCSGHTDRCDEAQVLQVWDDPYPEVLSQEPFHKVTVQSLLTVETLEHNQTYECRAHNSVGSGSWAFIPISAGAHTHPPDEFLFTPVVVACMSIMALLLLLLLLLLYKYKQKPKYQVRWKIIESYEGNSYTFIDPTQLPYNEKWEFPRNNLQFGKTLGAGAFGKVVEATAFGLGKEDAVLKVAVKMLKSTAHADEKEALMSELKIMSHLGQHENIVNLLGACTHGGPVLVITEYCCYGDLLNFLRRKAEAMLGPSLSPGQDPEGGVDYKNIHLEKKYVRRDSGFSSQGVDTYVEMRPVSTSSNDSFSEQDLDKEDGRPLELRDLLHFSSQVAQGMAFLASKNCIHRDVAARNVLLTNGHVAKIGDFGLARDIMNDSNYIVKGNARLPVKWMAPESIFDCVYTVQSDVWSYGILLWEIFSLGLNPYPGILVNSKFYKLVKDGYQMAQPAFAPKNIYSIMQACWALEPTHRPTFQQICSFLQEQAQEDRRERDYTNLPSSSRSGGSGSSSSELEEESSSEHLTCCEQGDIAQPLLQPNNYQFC

[16] = molecular target: Macrophage colony-stimulating factor 1 receptor (Homo sapiens) (UniProt P07333); settings: at 1 µM
[17] = molecular target: Tyrosine-protein kinase Fyn (Homo sapiens) (UniProt P06241); settings: at 0.1 µM
Sequence of Tyrosine-protein kinase Fyn (Homo sapiens) (P06241 2-537 limits assumed): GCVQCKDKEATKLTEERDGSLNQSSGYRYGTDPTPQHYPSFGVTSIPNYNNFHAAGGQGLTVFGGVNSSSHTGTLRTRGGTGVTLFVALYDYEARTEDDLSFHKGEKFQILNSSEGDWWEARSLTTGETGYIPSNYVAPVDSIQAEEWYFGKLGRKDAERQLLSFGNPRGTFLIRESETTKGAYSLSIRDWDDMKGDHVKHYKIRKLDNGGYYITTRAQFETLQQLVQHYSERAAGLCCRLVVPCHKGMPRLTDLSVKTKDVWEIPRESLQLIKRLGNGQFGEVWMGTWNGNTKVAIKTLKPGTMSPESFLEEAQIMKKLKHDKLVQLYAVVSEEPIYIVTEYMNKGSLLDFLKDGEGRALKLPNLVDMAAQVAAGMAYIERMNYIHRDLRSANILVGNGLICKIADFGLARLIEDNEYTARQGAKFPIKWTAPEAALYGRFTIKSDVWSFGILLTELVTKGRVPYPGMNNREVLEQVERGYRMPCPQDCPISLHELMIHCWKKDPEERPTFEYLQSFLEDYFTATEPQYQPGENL

[18] = molecular target: T3, Serine/threonine-protein kinase Nek2 (Homo sapiens); settings: at 0.1 µM
[19] = molecular target: Vascular endothelial growth factor receptor 3 (Homo sapiens) (UniProt P35916); settings: at 0.1 µM
Sequence of Vascular endothelial growth factor receptor 3 (Homo sapiens) (P35916 whole entry): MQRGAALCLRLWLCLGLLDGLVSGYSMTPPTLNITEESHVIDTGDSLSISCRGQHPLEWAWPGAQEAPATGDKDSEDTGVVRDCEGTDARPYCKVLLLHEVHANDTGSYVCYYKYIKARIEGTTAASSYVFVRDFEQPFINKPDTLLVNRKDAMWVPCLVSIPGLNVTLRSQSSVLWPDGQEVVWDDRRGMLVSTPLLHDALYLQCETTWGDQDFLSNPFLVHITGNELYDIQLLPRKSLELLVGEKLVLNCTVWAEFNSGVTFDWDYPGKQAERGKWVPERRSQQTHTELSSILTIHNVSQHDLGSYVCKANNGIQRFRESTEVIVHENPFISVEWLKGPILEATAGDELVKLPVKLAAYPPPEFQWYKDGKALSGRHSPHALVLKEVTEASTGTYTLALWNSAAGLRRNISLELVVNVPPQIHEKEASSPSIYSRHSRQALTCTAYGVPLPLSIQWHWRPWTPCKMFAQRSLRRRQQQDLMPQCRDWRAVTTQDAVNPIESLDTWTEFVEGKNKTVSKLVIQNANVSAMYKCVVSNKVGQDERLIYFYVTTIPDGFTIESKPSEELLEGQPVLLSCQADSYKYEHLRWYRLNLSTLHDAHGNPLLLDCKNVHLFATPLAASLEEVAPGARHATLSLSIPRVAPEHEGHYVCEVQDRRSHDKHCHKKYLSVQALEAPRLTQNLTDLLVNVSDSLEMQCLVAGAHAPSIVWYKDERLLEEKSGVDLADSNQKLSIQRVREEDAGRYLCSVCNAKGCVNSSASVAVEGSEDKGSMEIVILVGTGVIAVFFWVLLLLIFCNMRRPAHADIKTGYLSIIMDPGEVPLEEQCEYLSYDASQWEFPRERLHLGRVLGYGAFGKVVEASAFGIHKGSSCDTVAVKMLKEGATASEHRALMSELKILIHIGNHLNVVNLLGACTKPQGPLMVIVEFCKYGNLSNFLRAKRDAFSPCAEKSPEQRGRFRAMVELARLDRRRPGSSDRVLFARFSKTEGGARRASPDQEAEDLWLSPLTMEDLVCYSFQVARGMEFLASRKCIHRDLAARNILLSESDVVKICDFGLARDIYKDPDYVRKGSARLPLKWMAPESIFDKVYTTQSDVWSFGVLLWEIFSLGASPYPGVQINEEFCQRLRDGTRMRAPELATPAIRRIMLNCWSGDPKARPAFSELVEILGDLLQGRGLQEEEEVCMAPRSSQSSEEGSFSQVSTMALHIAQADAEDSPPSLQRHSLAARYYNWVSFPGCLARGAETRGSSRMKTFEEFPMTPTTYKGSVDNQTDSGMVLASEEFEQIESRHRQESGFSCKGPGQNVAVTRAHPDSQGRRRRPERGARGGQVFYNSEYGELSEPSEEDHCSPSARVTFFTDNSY

[20] = molecular target: Vascular endothelial growth factor receptor 3 (Homo sapiens) (UniProt P35916); settings: at 1 µM

Compound | inhibition [1] [%] | inhibition [2] [%] | inhibition [3] [%] | inhibition [4] [%] | inhibition [5] [%] | inhibition [6] [%] | inhibition [7] [%] | inhibition [8] [%] | inhibition [9] [%] | inhibition [10] [%] | inhibition [11] [%] | inhibition [12] [%] | inhibition [13] [%] | inhibition [14] [%] | inhibition [15] [%] | inhibition [16] [%] | inhibition [17] [%] | inhibition [18] [%] | inhibition [19] [%] | inhibition [20] [%]
COc1cc2c(cc1Nc1nc(Nc3ccsc3C(N)=O)c3cc[nH]c3n1)N(C(=O)CN(C)C)CCC2 | 9.27 | 0.09 | 0.97 | 6.67 | 1.52 | -0.11 | 1.7 | 9.62 | 1.89 | -3.87 | 86.3 | 97.1 | 9.22 | 5.44 | 55 | 82.8 | 2.02 | – | – | –
CCn1c(-c2nonc2N)nc2c(C#CC(C)(C)O)nc(O[C@@H](CN)c3ccccc3)cc21 | 98.9 | 1.61 | 17.2 | 33.5 | 0.93 | -0.92 | 1.12 | 0.58 | 3.66 | -1.03 | 0.95 | 0.24 | 3.8 | 2.22 | 0.67 | 1.9 | 3.24 | 5.29 | 58.4 | 93.8
